The structures appear in SMILES notation. Active and inactive are the calls of the source.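 Rule for the calls: active = compounds whose cell count with miR-34 switched on is under 0.7 times the count with it off; inactive = the rest.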

The nature of the test: sensitizers of A549 cells to miR-34 induction, primary screen, imaging, A549 dox-inducible miR-34, nuclei and caspase counts (AID 1347080). Note: test concentration not given here. The conditions noted are these: A549 miR-34 inducible, Hoechst nuclei count, 48 h; stronger effect = lower value; cell number ratio, induced over uninduced.
Consider `COC(=O)C1=COC(OC2OC(CO)C(O)C(O)C2O)[C@H]2C(CO)=CC[C@H]12` (stereo partly drawn), for which the fold change is 0.942 (inactive). For the molecule `CC(C)(C(=O)NCC(F)(F)C(F)(F)F)C(=O)NC1C(=O)Nc2ccccc2-c2ccccc21` (stereo not drawn), the fold change was 0.97 (inactive). Then `CC(NC(=O)Cc1cc(F)cc(F)c1)C(=O)NC1C(=O)N(C)c2ccccc2-c2ccccc21` (stereo not drawn), with 0.913 (inactive); and `COc1cc2c(cc1Cc1cccc(Cl)c1F)c(=O)c(C(=O)O)cn2C(CO)C(C)C` (stereo not drawn), with 0.611 (active); and `CC(C)OC(=O)C(C)N[P@](=O)(OCC1OC(n2ccc(=O)[nH]c2=O)[C@](C)(F)C1O)Oc1ccccc1` (stereo partly drawn), with 0.909 (inactive). To `CC1CC(=O)NN=C1c1ccc(NN=C(C#N)C#N)cc1` (stereo not drawn) belongs 0.851 (inactive); to `CC(C)(CO)c1cc2cc(NC(=O)C3(c4ccc5c(c4)OC(F)(F)O5)CC3)c(F)cc2n1CC(O)CO` (stereo not drawn), 0.912 (inactive); to `CCCC(C)NC(=O)c1ccc(Cl)c(Cl)c1` (stereo not drawn), 0.868 (inactive).

For `COC1O[C@H]2O[C@@]3(C)CC[C@H]4[C@@H](C)CC[C@@H]([C@H]1C)[C@@]24OO3` (stereo partly drawn), the fold change is 0.86 (inactive). To `C[C@]12CC[C@H]3c4ccc(O)cc4CC[C@H]3[C@@H]1CC(O)C2O` (stereo partly drawn) belongs 0.884 (inactive); to `CNC(=C[N+](=O)[O-])NCCSCc1ccc(CN(C)C)o1`, 0.921 (inactive); to `CC(O)[C@@H]1C(=O)N2C(C(=O)O)=C(SC3CNC(CNS(N)(=O)=O)C3)C(C)[C@@H]12` (stereo partly drawn), 0.983 (inactive). In the case of `CC(C)C(N)C(=O)OCC(CO)OCN1C=NC2C(=O)NC(N)=NC21` (stereo not drawn), the fold change was 0.916 (inactive). Regarding `O=C(NN=Cc1ccc([N+](=O)[O-])o1)c1ccc(O)cc1`, the fold change is 1.02 (inactive). In the case of `COc1cc(CCc2cc(NC(=O)c3ccc(N4CC(C)NC(C)C4)cc3)n[nH]2)cc(OC)c1` (stereo not drawn), the fold change is 0.767 (inactive). To `O=C(NC1CCN(CCCCC2(C(=O)NCC(F)(F)F)c3ccccc3-c3ccccc32)CC1)c1ccccc1-c1ccc(C(F)(F)F)cc1` belongs 1.05 (inactive). Turning to `COc1cc2ncnc(Sc3nnc(C)s3)c2cc1OC`, the fold change was 0.954 (inactive). Then `C=CCNC1=C2CC(C)CC(OC)C(O)C(C)C=C(C)C(OC(N)=O)C(OC)C=CC=C(C)C(=O)NC(=CC1=O)C2=O` (stereo not drawn), with 1.02 (inactive). For `Cc1nc(NC(=O)N2CCCC2C(N)=O)sc1-c1csc(C(C)(C)C)n1` (stereo not drawn), the fold change is 0.968 (inactive). Regarding `Cc1cn(C2CC(O)C(CO)O2)c(=O)[nH]c1=O` (stereo not drawn), the fold change is 0.853 (inactive).

Turning to `COc1ccc2cc1Oc1ccc(cc1)CC1c3cc(c(OC)cc3CCN1C)Oc1c(OC)c(OC)cc3c1C(C2)N(C)CC3` (stereo not drawn), the fold change is 0.908 (inactive). As for `CCOC(=O)C(CCc1ccccc1)NC1CSC(c2cccs2)CN(CC(=O)O)C1=O` (stereo not drawn), the fold change is 1.05 (inactive). Then `CC(=O)SC1CC2=CC(=O)CC[C@]2(C)[C@@H]2CC[C@@]3(C)[C@@H](CC[C@]34CCC(=O)O4)[C@H]12` (stereo partly drawn), with 0.898 (inactive). To `CCNc1nc(Nc2cc(F)c(C(=O)N3CCOCC3)cc2OC)ncc1C(F)(F)F` belongs 0.9 (inactive). To `CN1CCN(C(=O)c2cc3cc(Cl)ccc3[nH]2)CC1` belongs 1 (inactive); to `CC1=NN(c2ccc(C(=O)O)cc2)C(=O)C1=Cc1ccc(-c2cc(C)c(C)cc2[N+](=O)[O-])o1`, 0.902 (inactive). Regarding `O=C(O)C1OC(Oc2cc3oc(-c4ccccc4)cc(=O)c3c(O)c2O)C(O)C(O)C1O` (stereo not drawn), the fold change is 0.916 (inactive).

Take `NC(Cc1c[nH]c2ccc(O)cc12)C(=O)O` (stereo not drawn): the fold change is 0.876 (inactive).

Values taken from PubChem BioAssay.
